Measurements reported in PubChem BioAssay (EPA / NIEHS).
Active and inactive are the calls of the source. How the source made its calls: active means hit-call score of the fitted dose curve at least 0.9, where 1 is the maximum; inactive means score below 0.9.

experiment: APR_HepG2_MicrotubuleCSK_24hr: Apredica 24-hour HepG2 Assay for Microtubule CSK Stabilty (AID 2282909); conditions: HepG2 microtubule cytoskeleton imaging, actives raise or lower the signal
Procedure: APR_HepG2_24hr is a cell-based, multiplexed-readout assay that uses HepG2, a human liver cell line, with measurements taken at 24 hours after chemical dosing in a 384-well plate.APR_HepG2_MicrotubuleCSK_24hr is one of 10 assay component(s) measured or calculated from the APR_HepG2_24hr assay. It is designed to make measurements of protein conformation, a form of conformation reporter, as detected with fluorescence intensity signals by HCS Fluorescent Imaging technology.Data from the assay component APR_HepG2_MicrotubuleCSK_24hr was analyzed into 1 assay endpoint. This assay endpoint, APR_HepG2_MicrotubuleCSK_24hr, was analyzed with bidirectional fitting relative to DMSO as the negative control and baseline of activity. Using a type of conformation reporter, measures of protein for gain or loss-of-signal activity can be used to understand the signaling at the cellular-level. Furthermore, this assay endpoint can be referred to as a primary readout, because this assay has produced multiple assay endpoints where this one serves a signaling function. To generalize the intended target to other relatable targets, this assay endpoint is annotated to the cell morphology intended target family, where the subfamily is cell conformation.
Cells were treated with dimethyl sulfoxide (DMSO) as a solvent control at a final concentration of 0.5% v/v or with compounds in DMSO with a resulting final DMSO concentration of 0.5% v/v. Compound treatment was done at concentrations of 0.39, 0.78, 1.56, 3.12, 6.24, 12.5, 25, 50, 100, and 200 uM in duplicate on each plate. Cells were treated with compounds for 1, 24, or 72 hr. Carbonyl […] m-chloro-phenylhydrazone (CCCP) and taxol were used as positive controls for mitochondrial function and cytoskeletal stability, respectively; DMSO served as the negative control for this experiment. Cells were fixed by the direct addition of 50 uL formaldehyde in Hank's Balanced Salt Solution (HBSS) to a final concentration of 3.7%. After incubation in the fixation medium for 30 min at room temperature (293-298 K), cells were rinsed twice with HBSS and treated with cell permeabilization buffer (16 uL of 0.5% Triton X-100) for 10 min at room temperature (293-298 K) before labeling. For mitochondrial membrane potential and mitochondrial measurements, pre-fixed cells were incubated with 50 uL of MitoTracker Red CMXRos (Invitrogen) at a concentration of 250 nM for 30 min before fixation. In the remaining cases, post-fixed cells were labeled by incubation with a multiplexed mixture of primary antibodies in HBSS for 60 min at room temperature (293-298 K) to detect immunoreactivity of c-Jun (1:500), phospho-histone H3 (1:100), phospho-histone H2A.x (1:200), p53 (1:400), alpha-tubulin (1:200) and Hoechst 33342 (2 ug/mL). Cells were labeled for multiplexed imaging on two separate plates: a) Hoechst 33342, MitoTracker Red, phospho-histone H3, and alpha-tubulin, and b) Hoechst 33342, phospho-histone H2A.x, and c-Jun. A final rinse with HBSS (50 uL) was performed before analysis. The primary and secondary antibodies for the proteins were phospho-histone H3 (rabbit anti-phospho-histone H3 and FITC-donkey anti-rabbit IgG), phospho-histone H2A.x (mouse anti-phospho-histone H2A.x and FITC-donkey anti-mouse IgG), c-Jun (rabbit anti-phospho-c-Jun and Cy3-donkey anti-rabbit IgG), p53 (sheep anti-p53 and Cy5-donkey anti-sheep IgG), alpha-tubulin (mouse anti-alpha-tubulin and Cy5-donkey anti-mouse IgG). These antibodies are available as the CellCiphr HepG2 assay kit (Millipore).Digital images of each well were captured using a Cellomics ArrayScan VTI (Thermo Scientific Cellomics) (0.8 NA objective, 0.63x optical coupler, and XF-93 filter set) at 20x magnification. The images were acquired using the autofocus feature of the ArrayScan instrument, which entails the following steps. First, the camera focuses on channel 1 (Hoechst 33342), where nuclei are identified. Second, a Z offset of 1 um is used for capturing mitochondria (MitoTracker Red). […]

Structure (SMILES)	outcome	AC50
CCCCCCCCCCCCc1cccc(S(=O)(=O)O)c1	inactive	–
Cc1cc(C)cc(C)c1	inactive	–
COc1ccccc1N	inactive	–
CC(C)(C)c1ccccc1O	inactive	–
Oc1cc(Cl)c(Cl)cc1Cl	–	41.8 µM (active)
CN(C)C(=S)S	inactive	–
O=C(O)C1(c2ccc3c(c2)OC[C@H](Cc2ccc(-c4ccccc4)cc2)[C@H]3O)CCCC1	inactive	–
OCCN(CCO)CCO	inactive	–
N#Cc1cccnc1	inactive	–
O=C(N[C@H]1CN2CCC1CC2)c1ccc2c(c1)OCCO2	inactive	–
CC(C)O.CC(C)O.OCCN(CCO)CCO.OCCN(CCO)CCO.[Ti]	inactive	–
Clc1cccc(Cl)c1Cl	inactive	–
Clc1cccc(Cl)c1	inactive	–
